The record followed here is PubChem BioAssay.

SMILES strings stand for the structures. Values joined by “and” are separate entries in the source; they are usually repeats but may differ in a detail not shown here. Identical values can stand only once. More than one record can exist for a structure, and the calls need not agree. Active and inactive are the calls of the source. Unless noted, no stated cut-off is given here; in the data, active means parasite load remaining mostly below about 12% (no sharp cut-off); inactive means mostly above about 10%.

Test [1] is described as follows: liver-stage malaria parasite growth inhibition, primary screen, cell-based, HepG2, luciferase luminescence, HepG2 viability (AID 624349).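 Further: 100% = mean of DMSO negative control wells on the same plate.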 The following applies: P. berghei liver stage in HepG2, luciferase luminescence, concentration not given here; parasite load remaining: stronger effect = lower value; viability: measured here: HepG2 viability without parasites.
Test [2] relates to Hepatitis C virus NS3 helicase. Briefly: HCV NS3 helicase inhibitors, primary screen, biochemical, fluorescence polarization, LOPAC1280 library (AID 687035; in the data active means inhibition above about 37%). The following applies: Purified HCV NS3 helicase, Cy5-dT15 ssDNA binding fluorescence polarization; stronger effect = higher value; concentration not given here. On the technique in general: Fluorescence polarisation rises when a labelled molecule tumbles more slowly, as on binding a larger partner.

Test [3] is described as follows: Cy5 fluorescence quenching or enhancement artefacts, artefact control for HCV NS3 helicase inhibitor project, biochemical, LOPAC1280 (AID 687037; call rule not given here). The conditions noted are these: Cy5-DNA-NS3h complex fluorescence interference counterscreen. (The purpose of a counterscreen is to sort out artefacts and off-target activity.)
A short description of test [4]: stimulators of nuclear beta-catenin in C2C12, primary screen, imaging, WNT3A-conditioned medium, mouse C2C12, NPC library (AID 1117326; in the data active means nuclear beta-catenin stimulation mostly above about 4.2%, no sharp cut-off; inactive means mostly below about 10%). The following applies: stronger effect = higher value.
Test [5] in a line: Cy5 fluorescence interference with SSB-bound oligo, artefact control for HCV NS3 helicase inhibitor project, biochemical, NIH Clinical Collection, E. coli SSB (AID 743268; call rule not given here).
Test [6] relates to Hepatitis C virus NS3 helicase. The test can be described thus: HCV NS3 helicase inhibitors, primary screen, biochemical, fluorescence polarization, NIH Clinical Collection (AID 743270; call rule not given here). The following applies: NS3 helicase binding to Cy5-dT15 DNA, stronger effect = higher value, concentration not given here.
For test [7], the target named is Single-stranded DNA-binding protein (Escherichia coli (strain K12)) (UniProt P0AGE0). The test can be described thus: E. coli SSB displacement from DNA, counter-screen for HCV NS3 helicase inhibitor project, biochemical, fluorescence polarization, NIH Clinical Collection (AID 743271; in the data active means inhibition above about 28%). The conditions noted are these: stronger effect = higher value, concentration not given here.

A short description of test [8]: fluorescence interference in NS3h assay format, artefact control for HCV NS3 helicase inhibitor project, biochemical, NIH Clinical Collection (AID 743272; call rule not given here;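 further: HCV NS3 helicase with a Cy5 labelled single stranded DNA probe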). The conditions noted are these: fluorescence interference counterscreen, stronger effect = lower value.
In test [9] the test system is Neuropilin-2 / VEGF-C interaction (human). Briefly: inhibitors of NRP2–VEGF-C binding, biochemical, microplate binding format, z-score (AID 743281; call rule not given here). The conditions noted are these: microplate NRP2/VEGF-C binding assay; stronger effect = lower value.

`CN(C)CCOC(=O)COc1ccc(Cl)cc1`: in test [1], the parasite load remaining is 72.9% (inactive) and 143% (inactive); the viability (as a rule, a read-out of living cells in per cent, often relative to untreated cells) was 96.7% and 93.9%. Besides, in [2], the inhibition – broadly, the change of the read-out against control, counted positive when it falls – is 0% (inactive). Besides, the fluorescence ratio (interference) in test [3] was 1 (inactive). Also, the nuclear beta-catenin stimulation in [4] (at 10 µM) was -0.6% (inactive). Besides, in [4] (stimulation, at 2 µM), the nuclear beta-catenin stimulation came out at 1%.

On to `C[C@H]1O[C@@H](n2cc(F)c(=O)[nH]c2=O)[C@H](O)[C@@H]1O`, for which, in [1], the parasite load remaining was 43.4% (inactive) and the viability was found to be 83%. For the same compound, in test [2], the inhibition was -1% (inactive). In addition, the fluorescence ratio (interference) in test [3] is 1 (inactive). The nuclear beta-catenin stimulation in test [4] (at 10 µM) was 1.3% (inactive). Moreover, the nuclear beta-catenin stimulation in test [4] (stimulation, at 2 µM) was found to be 0.4%.

As to `C=CC(N)CCC(=O)O` (stereo unspecified), in test [1], the parasite load remaining is 117% (inactive) and 83.3% (inactive) and 20.7% (inactive); the viability was 112% and 77.9% and 99.3%. Besides, the inhibition in test [2] is 0% (inactive). In addition, in test [3], the fluorescence ratio (interference) was 1 (inactive). The nuclear beta-catenin stimulation in test [4] (at 10 µM) was 1.7% (inactive). Besides, in test [4] (stimulation, at 2 µM), the nuclear beta-catenin stimulation was found to be 0.5%.

`Cc1oncc1C(=O)Nc1ccc(C(F)(F)F)cc1`: in test [1], the parasite load remaining is 174% (inactive) and 159% (inactive) and 30% (inactive); the viability was 94.2% and 84.7% and 88.5%. Also, the inhibition in test [2] is -2% (inactive). In addition, the fluorescence ratio (interference) in [3] is 1 (inactive). Further, the nuclear beta-catenin stimulation in test [4] (at 10 µM) is 15.4% (inactive). Also, the nuclear beta-catenin stimulation in test [4] (stimulation, at 2 µM) came to 3.9%.

`CN(C)CCCN1c2ccccc2Sc2ccccc21`: in [1], the parasite load remaining is 72.2% (inactive) and 44.2% (inactive) and 20.3% (inactive); the viability was 85.1% and 62.8% and 90.9%. In test [2], the inhibition was -9% (inactive). In [3], the fluorescence ratio (interference) was 0.9 (inactive). In test [4] (at 10 µM), the nuclear beta-catenin stimulation was 2.1% (inactive). Further, the nuclear beta-catenin stimulation in [4] (stimulation, at 2 µM) amounted to 1.6%.

On to `COC(=O)[C@@H]1[C@H]2C[C@H]3c4[nH]c5ccccc5c4CCN3C[C@@H]2CC[C@@H]1O`, for which the parasite load remaining in [1] is 80.6% (inactive) and 73.2% (inactive) and 41.3% (inactive). For the same compound, the viability in [1] is 101% and 81.3% and 96.5%. In addition, the inhibition in [2] was 0% (inactive). Moreover, the fluorescence ratio (interference) in [3] is 1.1 (inactive). Also, the nuclear beta-catenin stimulation was 1% (inactive) in [4] (at 10 µM) and 0.4% in test [4] (stimulation, at 2 µM).

Regarding `O=C1CCc2cc(OCCCCc3nnnn3C3CCCCC3)ccc2N1`, in [1], the parasite load remaining was 56.8% (inactive) and 129% (inactive) and 31.4% (inactive); the viability is 104% and 87.2% and 96.2%. Further, in test [2], the inhibition was -1% (inactive). Also, the fluorescence ratio (interference) in test [3] is 1 (inactive). For the same compound, the nuclear beta-catenin stimulation in test [4] (at 10 µM) was 1.1% (inactive). For the same compound, in test [4] (stimulation, at 2 µM), the nuclear beta-catenin stimulation worked out at 1%.

For `C=Cc1c(C)c2cc3[nH]c(cc4nc(cc5nc(cc1[nH]2)C(C)=C5CCC(=O)O)C(CCC(=O)O)=C4C)c(C)c3C=C`, the parasite load remaining in test [1] was 108% (inactive). The viability in [1] was 65.3%. Moreover, the inhibition in test [2] is 140% (active). Moreover, in test [3], the fluorescence ratio (interference) is 2 (active). For the same compound, the nuclear beta-catenin stimulation in [4] (at 10 µM) was -3.7% (inactive); in test [4] (stimulation, at 2 µM) it was 0.1%.

`CNC[C@H](O)c1cccc(O)c1`: in test [1], the parasite load remaining was 64.7% (inactive) and 44.2% (inactive); the viability is 77.3% and 99.6%. Besides, the inhibition in [2] is -1% (inactive). In addition, in [3], the fluorescence ratio (interference) is 1 (inactive). In addition, in [4] (at 10 µM), the nuclear beta-catenin stimulation was 1.9% (inactive). For the same compound, the nuclear beta-catenin stimulation in [4] (stimulation, at 2 µM) came to 1.7%.

For the compound `Nc1ccc(S(=O)(=O)Nc2ccnn2-c2ccccc2)cc1`, in test [1], the parasite load remaining was 33% (inactive) and 120% (inactive) and 106% (inactive); the viability was 49.4% and 69.4% and 93.2%. In addition, the inhibition in test [2] was 1% (inactive). Also, in [3], the fluorescence ratio (interference) is 1 (inactive). Moreover, in test [4] (at 10 µM), the nuclear beta-catenin stimulation was 0.1% (inactive). Moreover, the nuclear beta-catenin stimulation in [4] (stimulation, at 2 µM) was -0.2%.

With `Nc1c2c(nc3ccccc13)CCCC2O` (stereo unspecified), in test [1], the parasite load remaining is 125% (inactive) and 39.9% (inactive); the viability is 110% and 112%. Besides, the inhibition in test [2] is -4% (inactive). The fluorescence ratio (interference) in test [3] was 1 (inactive). Moreover, the nuclear beta-catenin stimulation in test [4] (at 10 µM) was -0.8% (inactive). Moreover, in [4] (stimulation, at 2 µM), the nuclear beta-catenin stimulation is -0.9%.

With `Cc1cccc(C)c1NC(=O)C(C)N` (stereo unspecified), the parasite load remaining in test [1] is 112% (inactive) and 108% (inactive). For the same compound, in test [1], the viability is 79.8% and 73.3%. The inhibition in test [2] is -5% (inactive); in test [6], -5.15% (inactive); in test [7], -3.95% (inactive). Besides, in test [3], the fluorescence ratio (interference) is 1 (inactive). Moreover, the fluorescence ratio in [5] was 1.05 (inactive); in [8] it was 1 (inactive). Further, in test [9], the z-score was -0.227 (inactive). Also, the nuclear beta-catenin stimulation in test [4] (at 10 µM) is 0.2% (inactive); in test [4] (stimulation, at 2 µM) it was 1.2%.

For `Cc1cn([C@H]2C=C[C@@H](CO)O2)c(=O)[nH]c1=O`, in test [1], the parasite load remaining was 72.2% (inactive) and 110% (inactive). Also, in test [1], the viability is 107% and 74.4%. Moreover, the inhibition was -2% (inactive) in test [2]; -3.56% (inactive) and -2.27% (inactive) in [6]; -0.87% (inactive) and -5.05% (inactive) in test [7]. The fluorescence ratio (interference) in test [3] is 1 (inactive). The fluorescence ratio is 1.04 (inactive) and 0.101 (active) in [5]; 0.98 (inactive) and 1.04 (inactive) in test [8]. In addition, in [9], the z-score is 0.0189 (inactive). The nuclear beta-catenin stimulation in [4] (at 10 µM) was -0.2% (inactive); in test [4] (stimulation, at 2 µM), 1.1%.

For the compound `CCN1CCC[C@H]1CNC(=O)c1cc(S(N)(=O)=O)ccc1OC`, the parasite load remaining in test [1] was 118% (inactive) and 67.6% (inactive). The viability in test [1] was 78.9% and 220%. In addition, the inhibition in test [2] was -1% (inactive); in test [6], 0.4% (inactive); in test [7], 6.06% (inactive). In addition, in test [3], the fluorescence ratio (interference) is 1 (inactive). Further, the fluorescence ratio in test [5] is 1.03 (inactive); in test [8], 0.97 (inactive). Also, the z-score in test [9] was -0.132 (inactive). In addition, the nuclear beta-catenin stimulation in [4] (at 10 µM) was -1.5% (inactive); in test [4] (stimulation, at 2 µM), 0.2%.

As to `CN(Cc1cnc2nc(N)nc(N)c2n1)c1ccc(C(=O)N[C@@H](CCC(=O)O)C(=O)O)cc1`, the parasite load remaining in test [1] was 8.84% (inactive) and 39.4% (inactive) and 21.9% (inactive). Further, the viability in test [1] was 38.7% and 143% and 94.1%. Further, the values for the inhibition in test [2], in test [6] and in test [7] were -1% (inactive), 1.19% (inactive) and 26.9% (inactive), respectively. For the same compound, in test [3], the fluorescence ratio (interference) was 1 (inactive). Also, the fluorescence ratio in [5] and in [8] was 0.92 (inactive) each time. For the same compound, the z-score in test [9] is -1.5 (inactive). Moreover, the nuclear beta-catenin stimulation in test [4] (at 10 µM) was 74% (active); in [4] (stimulation, at 2 µM) it was 41%.

In the case of `CO[C@@]1(NC(=O)CSCC#N)C(=O)N2C(C(=O)O)=C(CSc3nnnn3C)CS[C@@H]21`, in test [1], the parasite load remaining was 86% (inactive) and the viability turned out to be 102%. Besides, in [2], the inhibition is -5% (inactive). The fluorescence ratio (interference) in test [3] was 1 (inactive). Further, in [4] (at 10 µM), the nuclear beta-catenin stimulation was 0.4% (inactive). In addition, the nuclear beta-catenin stimulation in [4] (stimulation, at 2 µM) is 0.7%.
